Here are results for six molecules from article PMC12136788.

To fix the notation:
B1: chr11:113276847:113276948:+|3pUTR|ENSG00000149294|msi1|FALSE|unique (ssRNA)
RNA: GGGAGUUCUACAGUCCGACGAUCAGAAGGGAAAAGCCAGCCCUUUGUAUAGAAAUUUUGCUUUUUUUUCCCUCAUUCUACUUUAGAACUGCAAGCUUGUGCACUGUGGAUGCGUGAAUAUUUUAGUGUGAAACGUGUUUUUGUCAACAGAGGAUUGAGCAUCA
B2: chr5:16663783:16663884:-|3pUTR|ENSG00000145555|msi1|FALSE|bound_elsewhere (ssRNA)
RNA: GGGAGUUCUACAGUCCGACGAUCUGAGGAUACAAAAUUCACAGAUGCUCAAGUCCCUGCUAUACAGUGGUAUAAUAUUUGCAUAGAACCUGCACACAUCUUUCCUUACCCUUUAAAUCAUCUCCAGGUUACAGAUACCUAGCACAACAGAGGAUUGAGCAUCA
B3: chr1:186359875:186359976:-|CDS|ENSG00000047410|msi1_unk|FALSE|overlapping (ssRNA)
RNA: GGGAGUUCUACAGUCCGACGAUCGGAAACUCAGGAUCAGUUGCUUUUGGAGAAACUAGAGAACAAAAGAAUUAAUAAGUACCUAGAUGAAAUAGUGAAAGAAGUGGAAGCCAAAGCACCAAUUUUGAAACGCCAGCGUGAGGACAACAGAGGAUUGAGCAUCA
B4: chr3:97755980:97756081:+|3pUTR|ENSG00000080224|unk|total|mutant (ssRNA)
RNA: GGGAGUUCUACAGUCCGACGAUCUAAUUAAAAAUCUCUUUCCUACCUUCCGUAAUUUGCCGGAUGAACUGUAUGCAUUCCGACCGAAAUUGCUUUUGUUAAAUUUACAUUUAAACACAUCUUCAUUCACUCCGAGAAGCCAUACAACAGAGGAUUGAGCAUCA
B5: chr1:32196777:32196878:+|3pUTR|ENSG00000084652|msi1|FALSE|unique (ssRNA)
RNA: GGGAGUUCUACAGUCCGACGAUCUUUGAAGCUAGUUCAUUGUCCUGCAGGUCCCUUCAUCUUCCAUACCUAGCCCACUCUUUUAGCCCUUACCUUAAAUCUCUCAGAUAAGUUGGUUCACAAAGAAUGUUAAGUACUGAAUCACAACAGAGGAUUGAGCAUCA
B6: chr2:223975255:223975490:-|3pUTR|ENSG00000135919|msi1|FALSE|bound_elsewhere (ssRNA)
RNA: GGGAGUUCUACAGUCCGACGAUCUUUAAAUUCUUUUCCCCCAUCCCCCUCCAAAGUCUUGAUAGCAAGCGUUAUUUUGGUGGUAGAAACGGUGAAAUCUCUAGCCUCUUUGUGUUUUUGUUGUUGUUGUUGUUGUUGUUUUAUCAACAGAGGAUUGAGCAUCA

In all, about 5,800 sequences were measured (“enrichment r”: median about 0.68, highest 2% from about 11 on). Only a selection was taken, and the highest values are over-represented in it overall.

This assay deals with T1, UNK ZnF1-6 (called full-length) (human, UniProt Q9C0B0 30-357).
T1 sequence: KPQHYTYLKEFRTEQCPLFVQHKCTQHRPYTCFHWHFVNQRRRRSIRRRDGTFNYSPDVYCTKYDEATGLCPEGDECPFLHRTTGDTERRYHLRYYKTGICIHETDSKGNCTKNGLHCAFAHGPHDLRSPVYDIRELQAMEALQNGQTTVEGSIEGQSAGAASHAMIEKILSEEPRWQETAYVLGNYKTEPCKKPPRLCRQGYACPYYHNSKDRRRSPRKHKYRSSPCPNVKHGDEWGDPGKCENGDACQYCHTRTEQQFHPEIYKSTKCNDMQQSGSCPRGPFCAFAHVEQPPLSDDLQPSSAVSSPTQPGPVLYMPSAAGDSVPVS
The assay is described as follows: nsRBNS (natural sequence RNA bind-n-seq); RBNS binding buffer (assumed for nsRBNS): 25 mM Tris pH 7.5, 150 mM KCl, 3 mM MgCl2, 0.01% Triton X-100, 500 ug/ml BSA, 20 U/ml SUPERase-In, 4 C; UNK is unkempt and MSI1 is Musashi-1; names of the RNAs are library labels; protein concentration not given here; high values mean tight binding.
For the molecule B1, the binding signal was 1.38 enrichment R.

Consider B2, for which the binding signal came out at 0.456 enrichment R.

On to B3, for which the binding signal turned out to be 4.28 enrichment R.

B4 came in with a binding signal of 0.569 enrichment R.

As for B5, the binding signal is 1.19 enrichment R.

The molecule B6 had a binding signal of 2.44 enrichment R.
